{"source": "PubChem BioAssay (EPA / NIEHS)", "key": {"TTR (gene 7276)": {"tested_on": "TTR (gene 7276)", "assay": "CCTE_GLTED_hTTR_0.125uM: CCTE's human Transthyretin (hTTR) Inhibition Assay, with 0.125uM TTR, Great Lakes Toxicology and Ecology Division (GLTED) Lab (AID 2284431)", "method_in_brief": "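Cell-free displacement of the fluorescent probe ANSA from human TTR (0.125uM) after 2 h incubation with test chemical. Fluorescence read at 380 nm excitation/475 nm emission; loss of signal fitted relative to DMSO baseline.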"}, "[1]": {"assay": "VALA_TUBIPS_Agonist_CellCount: Viability Assessment in the VALA Sciences human iPS-derived Endothelial Tubule Formation (TUBIPS) Agonism Assay (AID 2284338; active = hit-call score of the fitted dose curve at least 0.9, where 1 is the maximum)"}, "[2]": {"tested_on": "SRY-box transcription factor 17 (SOX17) Protein Expression, Deisenroth Lab, SOX17 (gene 64321)", "assay": "CCTE_Deisenroth_DEVTOX-GLR_legacy_Sox17: (Legacy) CCTE's DevTox GLR-Endo Assay Evaluation of SRY-box transcription factor 17 (SOX17) Protein Expression, Deisenroth Lab (AID 2284341)", "conditions": "actives raise or lower the signal", "method_in_brief": "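Using the RUES2-GLR line, compounds are tested as 10-point series during 48-h defined-media differentiation. Sox17 reporter fluorescence per cell determines positivity; endpoint is percentage positive, analysed bidirectionally versus DMSO baseline.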"}, "SERPINA7 (gene 6906)": {"tested_on": "SERPINA7 (gene 6906)", "assay": "CCTE_GLTED_hTBG: CCTE's human Thyroxine-binding Globulin (TBG) Inhibition Assay, Great Lakes Toxicology and Ecology Division (GLTED) Lab (AID 2284343; active = hit-call score of the fitted dose curve at least 0.9, where 1 is the maximum)", "method_in_brief": "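Steps: combine TBG with chemical; incubate 2 hours so that disruptors release ANSA; record fluorescence (380 ex, 475 em). Loss of signal was fitted against DMSO controls.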"}, "[3]": {"tested_on": "SRY-box transcription factor 2 (SOX2) Protein Expression, Deisenroth Lab, SOX2 (gene 6657)", "assay": "CCTE_Deisenroth_DEVTOX-GLR_legacy_Sox2: (Legacy) CCTE's DevTox GLR-Endo Assay Evaluation of SRY-box transcription factor 2 (SOX2) Protein Expression, Deisenroth Lab (AID 2284346)", "method_in_brief": "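Read-out: fraction of Sox2+ cells by high-content fluorescence imaging of fixed RUES2-GLR cells after 48 h differentiation with two 24 h-spaced exposures. Positivity cutoff 5x BMAD above endoderm control median; 0.2% DMSO median subtracted.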"}, "[4]": {"assay": "CCTE_Deisenroth_H295R-HTRF_384WELL_ESTRADIOL: CCTE's H295R-HTRF Assay Evaluation of Estradiol Concentration, Deisenroth Lab (AID 2284361)", "conditions": "actives raise or lower the signal", "method_in_brief": "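Estradiol secreted into medium by H295R adrenocortical cells, quantified by HTRF after 48 h dosing over a nine-point 0.001 - 100 uM final range; gain or loss versus DMSO. Parallel ATP-luminescence viability readout; n=5 experiments.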"}, "[5]": {"assay": "CCTE_Deisenroth_H295R-HTRF_384WELL_TESTOSTERONE: CCTE's H295R-HTRF Assay Evaluation of Testosterone Concentration, Deisenroth Lab (AID 2284373)", "conditions": "actives raise or lower the signal", "method_in_brief": "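Testosterone secreted into medium was quantified by direct HTRF immunoassay after a 48 h treatment of H295R adrenocortical cells (nine concentrations, 0.001–100 uM final). Gain or loss fitted relative to DMSO; CellTiter-Glo viability read on same plates.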"}, "[6]": {"assay": "CCTE_Deisenroth_H295R-HTRF_384WELL_CTOX: Cytotoxicity Assessment in CCTE's H295R-HTRF Assay, Deisenroth Lab (AID 2284380; active = hit-call score of the fitted dose curve at least 0.9, where 1 is the maximum)", "method_in_brief": "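Luminescent ATP viability readout (CellTiter-Glo 2.0), multiplexed on plates used for hormone sampling, after 48 h chemical exposure. Human H295R cells; final concentrations 0.001–100 uM in nine steps, technical triplicates, five experiments; DMSO baseline.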"}, "[7]": {"tested_on": "SRY-box transcription factor 2 (SOX2) Protein Expression, Deisenroth Lab, SOX2 (gene 6657)", "assay": "CCTE_Deisenroth_DEVTOX-GLR_Endo_SOX2: CCTE's DevTox GLR-Endo Assay Evaluation of SRY-box transcription factor 2 (SOX2) Protein Expression, Deisenroth Lab (AID 2284412; active = hit-call score of the fitted dose curve at least 0.9, where 1 is the maximum)", "method_in_brief": "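Endpoint is percent SOX2-positive cells (SOX2+ count/total cells) minus 0.2% DMSO control, from high-content imaging of fixed, nuclear-stained RUES2-GLR cells. Dosing twice at 24 h intervals over 48 h differentiation, 1 nM–200 uM in 10 points.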"}, "[8]": {"tested_on": "SRY-box transcription factor 17 (SOX17) Protein Expression, Deisenroth Lab, SOX17 (gene 64321)", "assay": "CCTE_Deisenroth_DEVTOX-GLR_Endo_SOX17: CCTE's DevTox GLR-Endo Assay Evaluation of SRY-box transcription factor 17 (SOX17) Protein Expression, Deisenroth Lab (AID 2284413)", "method_in_brief": "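Human RUES2-GLR cells carrying an inducible fluorescent reporter are differentiated in defined media for 48 h and dosed twice, 24 h apart. After fixation and nuclear staining, imaging yields SOX17+ cell percentage relative to 0.2% DMSO-treated differentiated cells.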"}, "[9]": {"tested_on": "Brachyury (BRA) Protein Expression, TBXT (gene 6862)", "assay": "CCTE_Deisenroth_DEVTOX-GLR_Endo_BRA: CCTE's DevTox GLR-Endo Assay Evaluation of Brachyury (BRA) Protein Expression, Deisenroth Lab (AID 2284417)", "method_in_brief": "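Percent BRA+ (mesoderm) RUES2-GLR cells after 48 h differentiation with two exposures, 1 nM - 200 uM; 0.2% DMSO control subtracted.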"}, "[10]": {"assay": "CCTE_Deisenroth_DEVTOX-GLR_Endo_CellCount: Viability Assessment in CCTE's DevTox GLR-Endo Assay, Deisenroth Lab (AID 2284420)", "method_in_brief": "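RUES2-GLR human pluripotent cells seeded 24 h, then differentiated 48 h with two chemical exposures at 24 h intervals (10-point, 1 nM - 200 uM). Fixed, nuclear-stained, imaged; nuclei counts give % change in cell count versus 0.2% DMSO.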"}, "[11]": {"tested_on": "SRY-box transcription factor 17 (SOX17) Protein Expression, Deisenroth Lab, SOX17 (gene 64321)", "assay": "CCTE_Deisenroth_DEVTOX-GLR_Pluri_SOX17: CCTE's DevTox GLR-Pluri Assay Evaluation of SRY-box transcription factor 17 (SOX17) Protein Expression, Deisenroth Lab (AID 2284427; active = hit-call score of the fitted dose curve at least 0.9, where 1 is the maximum)", "method_in_brief": "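RUES2-GLR human pluripotent cells were seeded 24 h, then differentiated 48 h in defined media with two chemical exposures 24 h apart (10-point series, 1 nM - 200 uM). Fixed, nuclear-stained cells were imaged; %SOX17+ cells minus 0.2% DMSO control reported.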"}, "[12]": {"tested_on": "SRY-box transcription factor 2 (SOX2) Protein Expression, Deisenroth Lab, SOX2 (gene 6657)", "assay": "CCTE_Deisenroth_DEVTOX-GLR_Pluri_SOX2: CCTE's DevTox GLR-Pluri Assay Evaluation of SRY-box transcription factor 2 (SOX2) Protein Expression, Deisenroth Lab (AID 2284428)", "method_in_brief": "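Human pluripotent RUES2-GLR cells were seeded 24 h, then differentiated 48 h in defined media with two chemical doses at 24-h intervals (10-point, 1 nM–200 uM). Nuclear-stained cells were imaged; SOX2+ cells/cell count gave percent change versus 0.2% DMSO control.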"}, "[13]": {"tested_on": "Brachyury (BRA) Protein Expression, Deisenroth Lab, TBXT (gene 6862)", "assay": "CCTE_Deisenroth_DEVTOX-GLR_Pluri_BRA: CCTE's DevTox GLR-Pluri Assay Evaluation of Brachyury (BRA) Protein Expression, Deisenroth Lab (AID 2284429; active = hit-call score of the fitted dose curve at least 0.9, where 1 is the maximum)", "method_in_brief": "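RUES2-GLR reporter line; 48 h mesoderm differentiation; two exposures, 24 h apart; 1 nM - 200 uM, 10 points; nuclear stain, high-content imaging, 5 fields/well; endpoint = %BRA+ cells of total count minus 0.2% DMSO; n=4.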"}, "[14]": {"assay": "CCTE_Deisenroth_DEVTOX-GLR_Pluri_CellCount: Viability Assessment in CCTE's DevTox GLR-Pluri Assay Evaluation of Total Cell Counts, Deisenroth Lab (AID 2284430)", "method_in_brief": "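Cytotoxicity readout: fluorescent nuclei counts by high-content imaging, expressed as percent change relative to 0.2% DMSO. Human RUES2-GLR pluripotent line differentiated 48 h, dosed twice at 24-h intervals across 1 nM - 200 uM (10 points).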"}, "[15]": {"assay": "CCTE_Mundy_HCI_iCellGluta_NOG_NeuronCount: CCTE's Neurite Outgrowth Assay in iCellGluta cells for Neuron Count, Mundy Lab (AID 2284340; active = hit-call score of the fitted dose curve at least 0.9, where 1 is the maximum;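 also: cells fixed about 48 h after compound addition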)", "method_in_brief": "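Neuron count read by automated high-content imaging of Hoechst 33342 and betaIII-tubulin/Alexa Fluor-488 labelling in human iPSC glutamatergic neurons. Activity fitted relative to DMSO.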"}, "[16]": {"assay": "CCTE_Mundy_HCI_iCellGluta_NOG_NeuriteCount: CCTE's Neurite Outgrowth Assay in iCellGluta cells for Neurite Count, Mundy Lab (AID 2284342; active = hit-call score of the fitted dose curve at least 0.9, where 1 is the maximum;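 also: chemical exposure about 48 hours starting 2 hours after plating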)"}, "[17]": {"assay": "VALA_TUBHUV_Agonist_TubuleLength: VALA Sciences human Umbilical Vein Endothelial Tubule Formation (TUBHUV) Agonism Assay (AID 2284337; active = hit-call score of the fitted dose curve at least 0.9, where 1 is the maximum)", "method_in_brief": "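Tubule length quantified by CD31 immunofluorescence imaging after fixation. HUVEC-HDF co-cultures (1:3) pre-grown 3 days with 10 ng/ml VEGF, then dosed 3 days in VEGF medium; 0.1 % DMSO vehicle baseline.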"}}, "note": "Records with an inconclusive call do not appear. The source made the active and inactive calls. The calls were made as follows, unless noted: active = hit-call score of the fitted dose curve at least 0.9, where 1 is the maximum; inactive = score below 0.9."}
{"smiles": "COC(=O)c1ccc(I)cc1S(=O)(=O)NC(=O)Nc1nc(C)nc(OC)n1", "values": [{"measurement": "AC50", "setting": "TTR (gene 7276)", "result": "1.8 µM (active)"}]}
{"smiles": "CC(C)(c1ccc(O)cc1)c1ccc(O)cc1", "values": [{"measurement": "outcome", "setting": "[1]", "result": "inactive"}, {"measurement": "AC50", "setting": "[2]", "result": "51.4 µM (active)"}, {"measurement": "AC50", "setting": "SERPINA7 (gene 6906)", "result": "12.4 µM (active)"}, {"measurement": "AC50", "setting": "[3]", "result": "50.7 µM (active)"}, {"measurement": "AC50", "setting": "[4]", "result": "37 µM (active)"}, {"measurement": "AC50", "setting": "[5]", "result": "0.804 µM (active)"}, {"measurement": "AC50", "setting": "[6]", "result": "15 µM (active)"}, {"measurement": "AC50", "setting": "[7]", "result": "64.4 µM (active)"}, {"measurement": "AC50", "setting": "[8]", "result": "50.8 µM (active)"}, {"measurement": "AC50", "setting": "[9]", "result": "83.8 µM (active)"}, {"measurement": "AC50", "setting": "[10]", "result": "35.5 µM (active)"}, {"measurement": "AC50", "setting": "[11]", "result": "29.3 µM (active)"}, {"measurement": "AC50", "setting": "[12]", "result": "38.9 µM (active)"}, {"measurement": "AC50", "setting": "[13]", "result": "38.4 µM (active)"}, {"measurement": "AC50", "setting": "[14]", "result": "19.7 µM (active)"}, {"measurement": "AC50", "setting": "TTR (gene 7276)", "result": "7.82 µM (active)"}]}
{"smiles": "CC(=O)S[C@@H]1CC2=CC(=O)CC[C@]2(C)[C@H]2CC[C@@]3(C)[C@@H](CC[C@@]34CCC(=O)O4)[C@H]12", "values": [{"measurement": "outcome", "setting": "[4]", "result": "inactive"}, {"measurement": "AC50", "setting": "[5]", "result": "1.28 µM (active)"}, {"measurement": "outcome", "setting": "[6]", "result": "inactive"}]}
{"smiles": "CCCCOCCOCCOCc1cc2c(cc1CCC)OCO2", "values": [{"measurement": "outcome", "setting": "[4]", "result": "inactive"}, {"measurement": "outcome", "setting": "[5]", "result": "inactive"}, {"measurement": "outcome", "setting": "[6]", "result": "inactive"}]}
{"smiles": "COc1c(Cl)ccc(Cl)c1C(=O)O", "values": [{"measurement": "AC50", "setting": "SERPINA7 (gene 6906)", "result": "47.7 µM (active)"}]}
{"smiles": "S=C(S)NCCNC(=S)S.[Mn+2].[S-]C([S-])=NCCN=C([S-])[S-].[Zn+2]", "values": [{"measurement": "outcome", "setting": "[1]", "result": "inactive"}, {"measurement": "outcome", "setting": "[15]", "result": "inactive"}, {"measurement": "outcome", "setting": "[16]", "result": "inactive"}]}
{"smiles": "N#CSCSc1nc2ccccc2s1", "values": [{"measurement": "AC50", "setting": "SERPINA7 (gene 6906)", "result": "33.2 µM (active)"}, {"measurement": "AC50", "setting": "TTR (gene 7276)", "result": "10.1 µM (active)"}]}
{"smiles": "Cc1nn(C)c(Oc2ccccc2)c1C=NOCc1ccc(C(=O)OC(C)(C)C)cc1", "values": [{"measurement": "AC50", "setting": "[15]", "result": "6.47 µM (active)"}, {"measurement": "AC50", "setting": "[16]", "result": "1.39 µM (active)"}]}
{"smiles": "N[C@@H](Cc1cc(I)c(Oc2ccc(O)c(I)c2)c(I)c1)C(=O)O", "values": [{"measurement": "outcome", "setting": "[17]", "result": "inactive"}, {"measurement": "outcome", "setting": "[1]", "result": "inactive"}]}
{"smiles": "OB(O)O", "values": [{"measurement": "outcome", "setting": "[2]", "result": "inactive"}, {"measurement": "outcome", "setting": "[3]", "result": "inactive"}, {"measurement": "outcome", "setting": "[8]", "result": "inactive"}, {"measurement": "AC50", "setting": "[9]", "result": "30.5 µM (active)"}, {"measurement": "outcome", "setting": "[10]", "result": "inactive"}, {"measurement": "outcome", "setting": "[11]", "result": "inactive"}, {"measurement": "outcome", "setting": "[12]", "result": "inactive"}, {"measurement": "outcome", "setting": "[13]", "result": "inactive"}, {"measurement": "outcome", "setting": "[14]", "result": "inactive"}]}
